# Data: the supplement of paper PMC11001985
# Unmarked numbers belong to inactive results.
# Compound: C#CCNC(=O)CCSSCCC(=O)NCCc1ccc(C=O)c(C=O)c1
# Assay: lysine labeling ratio R10:1 (500 µM / 50 µM probe), SILAC-ABPP in living cells; higher = lower intrinsic lysine reactivity toward the probe, active = 2 or less
# Conditions: HeLa; probe concentrations 500 vs 50 µM
# Procedure, shortened: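 SILAC light and heavy living HeLa cells in PBS at room temperature were labelled with 50 µM or 500 µM of an alkyne-tagged, disulfide-linked lysine probe, with forward and reverse label swaps. Mixed lysates were clicked to biotin-azide, trypsin-digested, captured on neutravidin, DTT-released, alkylated and analysed by LC-MS/MS on a TIMS-TOF Pro. R is the filtered median high-probe/low-probe MS1 peptide ratio per lysine, then the median across forward and reverse replicates. Ratios are capped at 20.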
# UniProt Q15149, sequence (Q15149 whole entry): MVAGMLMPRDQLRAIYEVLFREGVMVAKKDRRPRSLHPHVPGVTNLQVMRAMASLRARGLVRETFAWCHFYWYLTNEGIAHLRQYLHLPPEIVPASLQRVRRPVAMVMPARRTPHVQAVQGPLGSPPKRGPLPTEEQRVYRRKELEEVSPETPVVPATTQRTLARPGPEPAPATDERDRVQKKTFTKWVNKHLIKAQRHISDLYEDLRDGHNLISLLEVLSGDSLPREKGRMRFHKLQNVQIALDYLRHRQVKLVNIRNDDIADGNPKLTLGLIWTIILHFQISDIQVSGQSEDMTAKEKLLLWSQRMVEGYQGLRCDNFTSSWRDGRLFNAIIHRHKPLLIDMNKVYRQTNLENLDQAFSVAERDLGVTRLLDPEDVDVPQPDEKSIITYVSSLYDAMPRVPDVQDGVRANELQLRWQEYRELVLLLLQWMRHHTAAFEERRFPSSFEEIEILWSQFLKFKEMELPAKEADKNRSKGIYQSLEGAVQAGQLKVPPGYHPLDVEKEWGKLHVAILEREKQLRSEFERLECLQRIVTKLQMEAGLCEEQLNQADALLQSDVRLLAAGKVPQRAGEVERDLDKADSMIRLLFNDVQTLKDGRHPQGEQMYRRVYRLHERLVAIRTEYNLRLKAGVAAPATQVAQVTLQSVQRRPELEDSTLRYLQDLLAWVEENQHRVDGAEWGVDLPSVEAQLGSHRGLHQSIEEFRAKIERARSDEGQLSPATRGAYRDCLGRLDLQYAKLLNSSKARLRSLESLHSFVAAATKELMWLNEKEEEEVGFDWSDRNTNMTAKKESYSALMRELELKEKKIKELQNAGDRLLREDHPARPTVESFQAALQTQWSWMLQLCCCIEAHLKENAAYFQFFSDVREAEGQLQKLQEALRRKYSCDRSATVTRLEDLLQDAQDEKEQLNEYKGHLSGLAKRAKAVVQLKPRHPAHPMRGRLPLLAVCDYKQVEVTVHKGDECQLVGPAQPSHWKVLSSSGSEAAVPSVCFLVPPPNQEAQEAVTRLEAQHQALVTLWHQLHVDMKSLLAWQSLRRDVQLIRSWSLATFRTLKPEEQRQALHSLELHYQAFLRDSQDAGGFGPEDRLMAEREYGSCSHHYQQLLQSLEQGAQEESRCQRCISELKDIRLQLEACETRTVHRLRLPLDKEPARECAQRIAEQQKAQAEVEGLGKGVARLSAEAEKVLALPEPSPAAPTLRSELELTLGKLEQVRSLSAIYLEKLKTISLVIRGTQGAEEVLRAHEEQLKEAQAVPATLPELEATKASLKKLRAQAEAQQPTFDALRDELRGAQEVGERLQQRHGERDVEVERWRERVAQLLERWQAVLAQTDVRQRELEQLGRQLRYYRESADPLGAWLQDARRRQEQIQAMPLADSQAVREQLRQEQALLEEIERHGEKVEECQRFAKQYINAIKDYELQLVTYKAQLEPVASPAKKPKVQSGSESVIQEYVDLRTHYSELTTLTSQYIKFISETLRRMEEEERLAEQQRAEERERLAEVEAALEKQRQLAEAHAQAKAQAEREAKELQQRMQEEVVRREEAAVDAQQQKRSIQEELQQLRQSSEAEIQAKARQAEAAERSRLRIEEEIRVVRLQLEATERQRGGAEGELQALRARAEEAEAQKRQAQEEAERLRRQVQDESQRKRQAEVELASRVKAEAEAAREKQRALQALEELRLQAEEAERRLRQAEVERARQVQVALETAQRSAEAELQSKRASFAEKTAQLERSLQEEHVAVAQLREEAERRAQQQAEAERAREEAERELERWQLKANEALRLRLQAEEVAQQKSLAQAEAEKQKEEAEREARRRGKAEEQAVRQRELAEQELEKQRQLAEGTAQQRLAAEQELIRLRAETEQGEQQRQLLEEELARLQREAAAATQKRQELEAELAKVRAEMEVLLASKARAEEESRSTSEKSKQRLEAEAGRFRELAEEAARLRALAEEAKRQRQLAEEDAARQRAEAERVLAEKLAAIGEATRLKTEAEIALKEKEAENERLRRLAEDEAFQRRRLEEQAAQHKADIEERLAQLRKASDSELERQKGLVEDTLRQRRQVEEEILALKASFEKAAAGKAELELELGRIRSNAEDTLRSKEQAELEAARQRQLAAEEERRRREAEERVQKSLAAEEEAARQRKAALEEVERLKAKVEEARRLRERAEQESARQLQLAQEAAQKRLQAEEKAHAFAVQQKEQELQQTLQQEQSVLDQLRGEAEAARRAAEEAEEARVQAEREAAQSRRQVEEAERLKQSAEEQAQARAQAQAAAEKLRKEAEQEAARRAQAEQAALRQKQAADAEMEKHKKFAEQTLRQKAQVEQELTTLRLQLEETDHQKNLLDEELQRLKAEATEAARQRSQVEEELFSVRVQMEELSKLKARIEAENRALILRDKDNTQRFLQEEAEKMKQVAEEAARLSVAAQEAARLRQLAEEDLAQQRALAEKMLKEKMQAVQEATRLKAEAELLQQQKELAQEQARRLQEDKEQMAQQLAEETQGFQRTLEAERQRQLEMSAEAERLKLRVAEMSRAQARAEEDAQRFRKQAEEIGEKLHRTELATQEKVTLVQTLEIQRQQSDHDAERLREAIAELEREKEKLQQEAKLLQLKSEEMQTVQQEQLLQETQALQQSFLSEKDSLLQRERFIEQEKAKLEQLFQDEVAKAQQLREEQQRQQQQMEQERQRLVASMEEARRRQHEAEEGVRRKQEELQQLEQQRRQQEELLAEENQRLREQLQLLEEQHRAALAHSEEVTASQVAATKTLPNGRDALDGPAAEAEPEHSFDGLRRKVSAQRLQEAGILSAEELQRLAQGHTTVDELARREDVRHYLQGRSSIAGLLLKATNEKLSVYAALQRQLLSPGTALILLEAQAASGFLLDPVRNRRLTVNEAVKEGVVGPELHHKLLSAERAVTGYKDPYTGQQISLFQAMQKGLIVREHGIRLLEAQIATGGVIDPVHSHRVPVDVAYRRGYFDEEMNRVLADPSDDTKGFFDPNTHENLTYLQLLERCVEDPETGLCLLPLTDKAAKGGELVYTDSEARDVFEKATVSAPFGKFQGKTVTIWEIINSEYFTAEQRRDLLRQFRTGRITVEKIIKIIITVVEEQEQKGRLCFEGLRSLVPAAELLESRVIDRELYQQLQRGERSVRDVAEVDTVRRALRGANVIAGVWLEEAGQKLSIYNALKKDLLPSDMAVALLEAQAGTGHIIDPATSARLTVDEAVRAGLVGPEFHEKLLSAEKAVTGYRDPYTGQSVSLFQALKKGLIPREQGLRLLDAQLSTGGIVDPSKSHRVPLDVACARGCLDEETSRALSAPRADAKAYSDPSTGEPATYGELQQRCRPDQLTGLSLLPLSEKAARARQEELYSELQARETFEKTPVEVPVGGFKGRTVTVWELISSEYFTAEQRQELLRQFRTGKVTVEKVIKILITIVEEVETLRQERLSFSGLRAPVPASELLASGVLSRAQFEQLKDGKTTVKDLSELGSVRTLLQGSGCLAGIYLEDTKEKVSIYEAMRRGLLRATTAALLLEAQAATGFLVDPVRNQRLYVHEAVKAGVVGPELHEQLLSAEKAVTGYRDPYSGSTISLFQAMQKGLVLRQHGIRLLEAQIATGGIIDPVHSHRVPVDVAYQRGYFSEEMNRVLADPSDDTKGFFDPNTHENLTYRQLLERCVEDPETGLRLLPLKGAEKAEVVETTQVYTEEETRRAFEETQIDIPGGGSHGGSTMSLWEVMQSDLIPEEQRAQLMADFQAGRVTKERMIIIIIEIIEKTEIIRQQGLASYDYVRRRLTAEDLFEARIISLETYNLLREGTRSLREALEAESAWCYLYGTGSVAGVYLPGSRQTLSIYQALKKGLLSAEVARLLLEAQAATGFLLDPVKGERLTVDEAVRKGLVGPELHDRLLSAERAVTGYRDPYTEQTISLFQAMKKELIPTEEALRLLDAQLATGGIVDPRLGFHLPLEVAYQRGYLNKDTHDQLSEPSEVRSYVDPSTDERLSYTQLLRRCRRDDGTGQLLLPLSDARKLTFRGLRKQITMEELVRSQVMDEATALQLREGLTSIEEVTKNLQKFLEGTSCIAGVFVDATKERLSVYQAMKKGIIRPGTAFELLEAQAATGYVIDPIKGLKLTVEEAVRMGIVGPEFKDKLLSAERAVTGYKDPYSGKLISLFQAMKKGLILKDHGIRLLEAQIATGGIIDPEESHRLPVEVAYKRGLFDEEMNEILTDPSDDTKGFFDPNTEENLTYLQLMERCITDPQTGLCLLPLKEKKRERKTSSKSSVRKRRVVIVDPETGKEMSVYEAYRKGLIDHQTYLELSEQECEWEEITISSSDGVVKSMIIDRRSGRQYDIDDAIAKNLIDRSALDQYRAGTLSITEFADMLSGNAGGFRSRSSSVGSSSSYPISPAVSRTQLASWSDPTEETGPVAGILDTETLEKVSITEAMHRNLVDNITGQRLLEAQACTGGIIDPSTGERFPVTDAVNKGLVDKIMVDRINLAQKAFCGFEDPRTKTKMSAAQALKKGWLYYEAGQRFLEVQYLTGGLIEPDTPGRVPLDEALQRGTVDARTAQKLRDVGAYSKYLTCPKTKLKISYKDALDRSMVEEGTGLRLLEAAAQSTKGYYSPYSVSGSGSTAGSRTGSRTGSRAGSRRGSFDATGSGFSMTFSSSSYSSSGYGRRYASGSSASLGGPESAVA
# UniProt P04406, sequence (P04406 whole entry, looked up): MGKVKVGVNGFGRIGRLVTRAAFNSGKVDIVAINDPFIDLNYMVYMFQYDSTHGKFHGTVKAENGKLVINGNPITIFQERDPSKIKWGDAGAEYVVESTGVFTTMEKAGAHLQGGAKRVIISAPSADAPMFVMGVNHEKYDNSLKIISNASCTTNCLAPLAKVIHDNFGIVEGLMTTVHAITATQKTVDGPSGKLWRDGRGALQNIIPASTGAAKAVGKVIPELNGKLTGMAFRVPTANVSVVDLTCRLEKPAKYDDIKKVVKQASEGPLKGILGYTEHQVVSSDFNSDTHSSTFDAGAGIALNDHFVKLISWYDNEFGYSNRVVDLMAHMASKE
# UniProt P60981, sequence (P60981 whole entry): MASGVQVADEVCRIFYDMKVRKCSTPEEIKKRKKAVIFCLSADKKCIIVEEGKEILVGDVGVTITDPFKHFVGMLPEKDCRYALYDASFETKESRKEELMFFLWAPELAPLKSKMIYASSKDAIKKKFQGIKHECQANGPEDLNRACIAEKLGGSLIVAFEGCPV
row,Target,lysine labeling ratio R10:1
1,DDX5 (lysine site: K375) (UniProt P17844),2.45
2,IGF1R (lysine site: K709) (UniProt P08069),4.79
3,RPS3A (lysine site: K63) (UniProt P61247),1.79 (active)
4,UniProt Q9NYU2 (lysine site: K362),3.31
5,LAMB2 (lysine site: K1720) (UniProt P55268),5.02
6,UniProt P25705 (lysine site: K161),3.49
7,PIEZO1 (lysine site: K113) (UniProt Q92508),4.13
8,FAT4 (lysine site: K2004) (UniProt Q6V0I7),1.27 (active)
9,GAPDH (lysine site: K117) (UniProt P04406),3.17
10,TGFBR3 (lysine site: K667) (UniProt Q03167),0.83 (active)
11,DSTN (lysine site: K19) (UniProt P60981),1.87 (active)
12,PPIC (lysine site: K49) (UniProt P45877),1.58 (active)
13,ECE1 (lysine site: K197) (UniProt P42892),2.89
14,UniProt Q15149 (lysine site: K1815),3.79
15,FRAS1 (lysine site: K3209) (UniProt Q86XX4),2.67
16,MYH9 (lysine site: K1024) (UniProt P35579),1.84 (active)
17,RBMX (lysine site: K150) (UniProt P38159),16.9
18,NUCB1 (lysine site: K364) (UniProt Q02818),2.75
19,PLXNB2 (lysine site: K1121) (UniProt O15031),0.81 (active)
20,DSG2 (lysine site: K430) (UniProt Q14126),6.01
21,MCAM (lysine site: K182) (UniProt P43121),3.4
22,LAMC1 (lysine site: K1584) (UniProt P11047),3.72
23,MSN (lysine site: K391) (UniProt P26038),1.79 (active)
24,SPTAN1 (lysine site: K1856) (UniProt Q13813),5.67
25,CYR61 (lysine site: K378) (UniProt O00622),1.08 (active)
26,MSN (lysine site: K165) (UniProt P26038),3.56
27,NUMA1 (lysine site: K1625) (UniProt Q14980),3.65

row,Target,lysine labeling ratio R10:1
1,UniProt Q15697 (lysine site: K143),2.8
2,SLC9A6 (lysine site: K61) (UniProt Q92581),4.56
3,ENO1 (lysine site: K126) (UniProt P06733),3.29
4,FAT4 (lysine site: K2570) (UniProt Q6V0I7),3.02
5,ACTN4 (lysine site: K331) (UniProt O43707),1.71 (active)
6,PPIA (lysine site: K49) (UniProt P62937),3.03
7,G6PD (lysine site: K360) (UniProt P11413),2.07
8,PLXNB2 (lysine site: K941) (UniProt O15031),2.31
9,GAPDH (lysine site: K194) (UniProt P04406),6.75
10,SH3BP4 (lysine site: K679) (UniProt Q9P0V3),3.02
11,LAMB1 (lysine site: K1495) (UniProt P07942),4.06
12,ENG (lysine site: K556) (UniProt P17813),2.03
13,RPS19 (lysine site: K143) (UniProt P39019),1.75 (active)
14,DNAJA1 (lysine site: K144) (UniProt P31689),2.55
15,IGSF3 (lysine site: K92) (UniProt O75054),2.4
16,DDX5 (lysine site: K207) (UniProt P17844),4.37
17,UniProt P16144 (lysine site: K388),0.94 (active)
18,UniProt Q15149 (lysine site: K2277),0.748 (active)
19,EPHA2 (lysine site: K441) (UniProt P29317),7.45
20,THBS1 (lysine site: K300) (UniProt P07996),2.22
21,SLC25A5 (lysine site: K63) (UniProt P05141),3.19
22,SLC39A6 (lysine site: K249) (UniProt Q13433),3.94
23,YWHAQ (lysine site: K80) (UniProt P27348),3.11
24,ITGA2 (lysine site: K884) (UniProt P17301),1.93 (active)
25,TNKS1BP1 (lysine site: K1676) (UniProt Q9C0C2),2.22
26,CLTC (lysine site: K1612) (UniProt Q00610),4.67
27,UniProt Q99623 (lysine site: K200),2.34

row,Target,lysine labeling ratio R10:1
1,UniProt Q12904 (lysine site: K35),1.92 (active)
2,PGK1 (lysine site: K323) (UniProt P00558),5.55
3,TFRC (lysine site: K344) (UniProt P02786),9.15
4,ZMPSTE24 (lysine site: K259) (UniProt O75844),2.08
5,FN1 (lysine site: K1623) (UniProt P02751),1.34 (active)
6,CLTC (lysine site: K1264) (UniProt Q00610),1.58 (active)
7,UniProt Q9BSJ8 (lysine site: K197),5.31
8,IGSF8 (lysine site: K143) (UniProt Q969P0),2.9
9,RDX (lysine site: K363) (UniProt P35241),1.44 (active)
10,JPT2 (lysine site: K90) (UniProt Q9H910),5.53
11,UniProt P60660 (lysine site: K26),1.69 (active)
12,UniProt P26639 (lysine site: K36),3.28
13,UniProt Q9NP84 (lysine site: K48),4.2
14,IGSF3 (lysine site: K888) (UniProt O75054),4.12
15,ACTBL2 (lysine site: K114) (UniProt Q562R1),1.15 (active)
16,DNASE1L1 (lysine site: K107) (UniProt P49184),1.25 (active)
17,RPL5 (lysine site: K197) (UniProt P46777),1.37 (active)
18,UniProt Q15149 (lysine site: K630),7.1
19,UniProt P15941 (lysine site: K1125),3
20,EDIL3 (lysine site: K426) (UniProt O43854),2.91
21,SPTAN1 (lysine site: K2078) (UniProt Q13813),4.25
22,UniProt Q16352 (lysine site: K290),1.71 (active)
23,UniProt Q16363 (lysine site: K717),0.58 (active)
24,SPTBN2 (lysine site: K1909) (UniProt O15020),1.63 (active)
25,DYNC1H1 (lysine site: K371) (UniProt Q14204),1.14 (active)
26,UniProt P18859 (lysine site: K105),3.04
